The target in test [1] is Metallo-beta-lactamase type 2 (Klebsiella pneumoniae) (UniProt C7C422). Briefly: qHTS to identify inhibitors of the New Delhi Metallo-beta-lactamase (NDM): assay validation screen against the NCATS LOPAC Collection (AID 1794843).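 Also: nitrocefin turnover by NDM-1 measured as 485 nm absorbance at plateau; series mostly up to about 38 µM.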 An outline of the steps:
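Enzyme 2 nM final, 50 mM HEPES pH 7.0, 1 uM ZnSO4, 0.01% Tween20; cpds in DMSO, preincub w/ enzyme; + nitrocefin (50 uM stock); A485 at plateau; no-enzyme column as blank.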

Test [2] has as its target Glutathione peroxidase 1 (Homo sapiens) (UniProt P07203). Briefly: Primary qHTS Assay for Inhibitors of Recombinant Selenoprotein Glutathione Peroxidase 1 (GPX1) (AID 1845191). Also: nearly all actives have a fitted effect of over 65% in size. Also: potency is read from the fitted curve at half-maximal effect. In outline:
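GR-coupled assay: compounds preincubated 30 min at room temperature with GPX1, then reaction started with CHP; final 10 nM GPX1, 1 mM GSH, 0.5 mM CHP, 0.5 mM NADPH, 100 nM GR, 0.01% BSA, pH 7.5 Tris buffer. NADPH fluorescence (340/450 nm) read at 0 and 15 min.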

Test [3] addresses Phospholipid hydroperoxide glutathione peroxidase GPX4 (Homo sapiens) (UniProt P36969). Briefly: Primary qHTS Assay for Inhibitors of Recombinant Selenoprotein Glutathione Peroxidase 4 (GPX4) (AID 1845192). Also: nearly all actives have a fitted effect of over 65% in size. An outline of the steps: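 GR-coupled assay: recombinant GPX4 preincubated 30 min with compound at room temperature; final 200 nM GPX4, 1 mM GSH, 0.5 mM cumene hydroperoxide, 0.5 mM NADPH, 100 nM GR, 0.01% BSA, pH 7.5 Tris. NADPH fluorescence (340/450 nm) read at 0 and 15 min.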

For test [4], the target named is Luciferin 4-monooxygenase (Photinus pyralis) (UniProt P08659). Briefly: Primary firefly luciferase (FLuc) qHTS assay for identification of artifact compounds. (AID 1845220). Also: nearly all actives have a fitted effect of over 60% in size. In outline: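 Titrated compounds were incubated 15 min at RT, protected from light, with luciferin and ATP at 10 uM; reaction started with 10 nM FLuc, luminescence imaged at 5 min, and concentration-response fitted by Hill equation.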
Background: Quantitative high-throughput screening tests each substance at several concentrations.

Test [5] has as its system Nanoluciferase (engineered Oplophorus gracilirostris luciferase). Briefly: Primary Nanoluciferase (NLuc) qHTS assay for identification of artifact compounds. (AID 1845222).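 Also: NLuc secreted into diluted conditioned medium of S16 cells; series mostly up to about 54 µM.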 An outline of the steps:
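qHTS format, against NLuc in S16 cell-conditioned medium. Nano-Glo substrate 1:100 was added after 15 min at room temperature. Luminescence was taken after a further 5 min.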

The nature of test [6]: Primary redox qHTS assay for identification of artifact compounds. (AID 1845223). An outline of the steps:
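Amplex Red (25 uM) and HRP (250 mU/mL) in HBSS, with compounds for 15 min, then 250 uM DTT for 30 min, room temperature, dark. Fluorescence 525/598 nm read; normalized to DMSO and 10 uM DA3003; Hill fit.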

Test [7] can be described thus: Primary fluorescence-based thiol-reactive (MSTI) qHTS assay for identification of artifact compounds. (AID 1845221).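 Also: series mostly up to about 54 µM; thiol-reactive compounds lower the probe fluorescence signal; nearly all actives have a fitted effect of over 65% in size.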 In outline: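 Curve-fitted percent inhibition (4-parameter Hill) derived from fluorescence, Ex 525/Em 598 nm, scaled with Acetyl-MSTI and MSTI; 1 h incubation at room temperature.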
Test [8] can be described thus: Quantitative High-Throughput drug screen in 47 multiple myeloma cell lines against the NCATS MIPE library collection: FR4_PLB cell viability assay (AID 1918924; also: nearly all actives have a fitted effect of over 35% in size). In outline: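 Inhibition of cell viability is measured here. Each line was plated at 500 cells per well, treated with MIPE 4.0 drugs, kept 48 hours at 37C, then assayed for ATP content by CellTiter-Glo luminescence.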

Test [9] in a line: Quantitative High-Throughput drug screen in 47 multiple myeloma cell lines against the NCATS MIPE library collection: Delta47_JCRB cell viability assay (AID 1918925; also: nearly all actives have a fitted effect of over 45% in size). An outline of the steps: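 Steps: seed 500 cells per well; pin-transfer MIPE 4.0 library; incubate 48 h at 37C, 5% CO2, humidified; add CellTiter-Glo, 5 min room temperature; read luminescence.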

Values joined by “and” are separate entries in the source; they are usually repeats but may differ in a detail not shown here. Equal entries are not always repeated. Records with an inconclusive call do not appear. Where a structure was tested more than once in an assay, its records may differ in their call. Active and inactive are the calls of the source. Calls follow the shape of the dose curve; as a rule, active = well fitted curve in the direction sought with a large enough effect; inconclusive = small, poorly fitted or top-dose-only effect, or another doubt; inactive = no such curve, though single readings can be large; an effect the other way counts as inactive or inconclusive.

Sequence of Metallo-beta-lactamase type 2 (Klebsiella pneumoniae) (C7C422 whole entry, looked up): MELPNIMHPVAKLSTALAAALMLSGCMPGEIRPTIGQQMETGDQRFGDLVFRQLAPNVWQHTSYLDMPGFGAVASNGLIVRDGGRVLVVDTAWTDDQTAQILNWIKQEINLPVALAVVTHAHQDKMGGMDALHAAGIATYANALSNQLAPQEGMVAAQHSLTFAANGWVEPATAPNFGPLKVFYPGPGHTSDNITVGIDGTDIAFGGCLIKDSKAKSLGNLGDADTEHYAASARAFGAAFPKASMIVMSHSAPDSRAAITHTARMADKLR
Sequence of Phospholipid hydroperoxide glutathione peroxidase GPX4 (Homo sapiens) (P36969 whole entry, looked up): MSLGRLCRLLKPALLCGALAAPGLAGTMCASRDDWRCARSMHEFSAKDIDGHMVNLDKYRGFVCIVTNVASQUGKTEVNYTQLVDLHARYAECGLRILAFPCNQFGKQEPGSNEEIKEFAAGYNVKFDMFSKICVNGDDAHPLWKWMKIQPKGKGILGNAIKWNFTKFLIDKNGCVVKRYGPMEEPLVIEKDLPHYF
Sequence of Glutathione peroxidase 1 (Homo sapiens) (P07203 whole entry, looked up): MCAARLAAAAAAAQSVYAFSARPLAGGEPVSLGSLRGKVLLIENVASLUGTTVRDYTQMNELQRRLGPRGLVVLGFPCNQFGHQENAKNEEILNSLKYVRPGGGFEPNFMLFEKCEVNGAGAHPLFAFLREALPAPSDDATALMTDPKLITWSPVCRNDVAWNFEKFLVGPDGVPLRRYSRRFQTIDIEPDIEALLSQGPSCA

Turning to `CN(C)CCC(c1ccccc1)c1ccccn1` (stereo unspecified), the Potency result in [1], in test [2], in test [3], in [4] and in [5] was “inactive” throughout. Also, in test [6], the call was inactive.

Turning to `CC(=O)O[C@]1(C(C)=O)CC[C@H]2[C@@H]3C=C(Cl)C4=CC(=O)[C@@H]5C[C@@H]5[C@]4(C)[C@H]3CC[C@@]21C`, the Potency result in [1], in test [2], in test [3], in test [4], in test [7] and in [5] was “inactive” each time. Moreover, in test [6], the outcome was inactive.

As to `CC(=O)c1ccc(S(=O)(=O)NC(=O)NC2CCCCC2)cc1`, the Potency result in [1], in [2] and in test [3] was “inactive” throughout.

As for `CC(C)NCC(O)COc1cccc2[nH]ccc12` (stereo unspecified), the Potency result in [1], in test [2], in test [3], in test [4], in [7] and in test [5] was “inactive” throughout. Besides, the compound was classed as inactive in test [6].

For the compound `O=C1NCC2(CCN(CCc3ccccc3)CC2)O1`, the Potency entry in [1], in test [2] and in [3] was “inactive” throughout.

For `C[N+](C)(C)CCCCCC[N+](C)(C)C`, the Potency entry in test [1], in test [2] and in test [3] was “inactive” throughout.

Consider `CCn1cc(C(=O)O)c(=O)c2ccc(C)nc21`, for which the Potency result in test [1], in test [2], in test [3], in test [8] and in test [9] was “inactive” each time.

Take `NCCS`: the Potency result in test [1], in test [2] and in test [3] was “inactive” throughout.

Consider `CC(=O)OC1C(C)OC(Oc2c(-c3ccc(O)cc3)oc3cc(O)cc(O)c3c2=O)C(O)C1OC(C)=O` (stereo unspecified), for which the Potency entry in test [2] and in test [3] was “inactive” each time.

Regarding `COC(=O)[C@@H]1[C@H]2C[C@H]3c4[nH]c5ccccc5c4CCN3C[C@@H]2CC[C@@H]1O`, the Potency entry in [1], in test [2], in test [3], in [4], in [7] and in [5] was “inactive” each time. The compound was classed as inactive in [6].

Turning to `COC1CCC(N(C(=O)C2CCC(C)CC2)c2cc(C3=CCCCC3)sc2C(=O)O)CC1` (stereo unspecified), the Potency result in test [2] is “inactive”.

In the case of `c1cc(-c2sc(-c3ccncc3)c(-c3ccncc3)c2-c2ccncc2)ccn1`, the Potency result in [2] and in test [3] was “inactive” each time.

In the case of `OC[C@@H](O)[C@H](O)[C@H](O)[C@@H](O)CO`, the Potency entry in test [2] and in test [3] was “inactive” in each case.

Take `Cc1cccc(C)c1OCC(C)N` (stereo unspecified): the Potency result in test [1], in test [2] and in [3] was “inactive” in each case.

`CCN1CCC[C@H]1CNC(=O)c1cc(S(N)(=O)=O)ccc1OC`: the Potency entry in [1], in test [2], in [3], in test [4], in [7] and in test [5] was “inactive” each time. Further, the compound was called inactive in test [6].

With `CC(=O)Oc1cc2c(s1)CCN(C(C(=O)C1CC1)c1ccccc1F)C2` (stereo unspecified), the Potency in test [2] was 16.1 µM (active) and inactive and 20.2 µM (active). Also, the Potency entry in test [3] was “inactive”.

Consider `CCN(CC)CCOC(=O)c1ccc(N)cc1`, for which the Potency result in [1], in test [2] and in test [3] was “inactive” each time.

The record behind these values is PubChem BioAssay (NCATS).
